The values below come from PubChem BioAssay (EPA / NIEHS).

What all share (settings): mRNA level, 48 h; actives raise or lower the signal
Read-out in assay [1]: ATP-citrate lyase (ACLY), ACLY (gene 47)
Briefly: LTEA_HepaRG_ACLY: Life Technologies and Expression Analysis (LTEA) Assay for ATP-citrate lyase (ACLY) using HepaRG (AID 2283466). Put shortly: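 Differentiated HepaRG cells exposed 48 h in serum-free induction medium to eight half-log concentrations up to 100 uM in 0.5% DMSO, duplicates. Transcript measured by Fluidigm TaqMan qRT-PCR, normalized to ACTB, GAPDH, POLR2A; bidirectional fit versus DMSO.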

Read-out in assay [2]: Peroxisomal acyl-coenzyme A oxidase 1 (ACOX1) gene, ACOX1 (gene 51)
Briefly: LTEA_HepaRG_ACOX1: Life Technologies and Expression Analysis (LTEA) Assay for Peroxisomal acyl-coenzyme A oxidase 1 (ACOX1) gene using HepaRG (AID 2283467). The essentials:
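HepaRG cells, plated 48 h then switched to serum-free induction medium, were exposed in duplicate for 48 h to 8-point half-log concentrations up to 100 uM in 0.5% DMSO. ACOX1 mRNA was measured by qRT-PCR, normalized to ACTB/GAPDH/POLR2A, and fitted bidirectionally versus DMSO.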

Read-out in assay [3]: Alkaline Phosphatase, Placental (ALPP) gene, ALPP (gene 250)
Briefly: LTEA_HepaRG_ALPP: Life Technologies and Expression Analysis (LTEA) Assay for Alkaline Phosphatase, Placental (ALPP) gene using HepaRG (AID 2283468). The essentials: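 HepaRG, 48 h plating then 48 h dosing, serum-free induction medium, 0.5% DMSO. 8 conc, half-log, max 100 uM, duplicates. Endpoint: ALPP transcript by qRT-PCR, housekeeping-normalized; gain or loss fitted vs DMSO.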

Read-out in assay [4]: Bcl-2 (BAD) gene, BAD (gene 572)
As to the kind of experiment: LTEA_HepaRG_BAD: Life Technologies and Expression Analysis (LTEA) Assay for Bcl-2 (BAD) gene using HepaRG (AID 2283469). Put shortly:
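Differentiated HepaRG cells were exposed in duplicate in 0.5% DMSO for 48 h to eight-point half-log concentrations up to 100 uM. BAD mRNA was measured by Fluidigm TaqMan qRT-PCR, normalized to ACTB, GAPDH and POLR2A, and fitted bidirectionally against DMSO.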

Read-out in assay [5]: Bcl-2 (BAX) gene, BAX (gene 581)
As to the kind of experiment: LTEA_HepaRG_BAX: Life Technologies and Expression Analysis (LTEA) Assay for Bcl-2 (BAX) gene using HepaRG (AID 2283470). The essentials:
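Concentration-response endpoint fitted in both directions relative to 0.5% DMSO vehicle. Human HepaRG cultures receive test chemicals for 48 h at up to 100 uM; BAX mRNA is quantified by qRT-PCR against housekeeping genes.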

Read-out in assay [6]: adenosine kinase (ADK) gene, ADK (gene 132)
Briefly: LTEA_HepaRG_ADK: Life Technologies and Expression Analysis (LTEA) Assay for adenosine kinase (ADK) gene using HepaRG (AID 2283471). Put shortly:
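Read-out is ADK transcript level measured by qRT-PCR and normalised to three housekeeping genes. Cells are human HepaRG, dosed for 48 h at up to 100 uM in 0.5% DMSO. Gain or loss of signal is fitted against DMSO controls.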

Read-out in assay [7]: Alpha-fetoprotein (AFP) gene, AFP (gene 174)
As to the kind of experiment: LTEA_HepaRG_AFP: Life Technologies and Expression Analysis (LTEA) Assay for Alpha-fetoprotein (AFP) gene using HepaRG (AID 2283472). Put shortly:
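After a 48 h plating period, cells are moved to serum-free induction medium and dosed in duplicate (100 uM maximum, half-log dilutions, 0.5% DMSO) for another 48 h. Total RNA goes to TaqMan qRT-PCR; AFP signal is housekeeping-normalized.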

Read-out in assay [8]: BCL2L11 (gene 10018)
As to the kind of experiment: LTEA_HepaRG_BCL2L11: Life Technologies and Expression Analysis (LTEA) Assay for Bcl-2 (BCL2L11) gene using HepaRG (AID 2283473). Put shortly:
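Read-out is BCL2L11 transcript level by qRT-PCR, normalized to three housekeeping genes and fitted bidirectionally against 0.5% DMSO vehicle. HepaRG cells received chemicals for 48 h in serum-free induction medium, 100 uM down in half-log dilutions.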

Read-out in assay [9]: Apolipoprotein A-V (APOA5) gene, APOA5 (gene 116519)
As to the kind of experiment: LTEA_HepaRG_APOA5: Life Technologies and Expression Analysis (LTEA) Assay for Apolipoprotein A-V (APOA5) gene using HepaRG (AID 2283474). Put shortly:
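Readout is APOA5 transcript level by qRT-PCR on Fluidigm dynamic arrays, normalized to three housekeeping genes. HepaRG cultures received chemicals for 48 h at up to 100 uM (half-log steps, 0.5% DMSO), with gain or loss scored relative to DMSO.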

Read-out in assay [10]: Apoptosis regulator Bcl-2 (Homo sapiens) (UniProt P10415)
Briefly: LTEA_HepaRG_BCL2: Life Technologies and Expression Analysis (LTEA) Assay for Bcl-2 gene using HepaRG (AID 2283475). The essentials:
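Expression change of BCL2 mRNA in HepaRG after 48 h dosing, quantified by TaqMan qRT-PCR against three endogenous controls. Concentration-response used eight points up to 100 uM, vehicle 0.5% DMSO.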

Read-out in assay [11]: Bcl-2 (BID) gene, BID (gene 637)
As to the kind of experiment: LTEA_HepaRG_BID: Life Technologies and Expression Analysis (LTEA) Assay for Bcl-2 (BID) gene using HepaRG (AID 2283476). Put shortly: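 Gain or loss of BID expression is fitted relative to 0.5% DMSO vehicle. Human HepaRG liver cells received a 48 h chemical exposure over an eight-point concentration range.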

Read-out in assay [12]: Caspase-3 (Homo sapiens) (UniProt P42574)
As to the kind of experiment: LTEA_HepaRG_CASP3: Life Technologies and Expression Analysis (LTEA) Assay for cysteine-aspartic acid protease (CASP3) using HepaRG (AID 2283477). Put shortly: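 Read-out is CASP3 mRNA level by TaqMan qRT-PCR in human HepaRG cells after 48 h chemical exposure. Eight half-log concentrations topping at 100 uM were tested in 0.5% DMSO; gain or loss was fitted relative to DMSO.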

Read-out in assay [13]: Cytochrome P450 (CYP24A1), CYP24A1 (gene 1591)
As to the kind of experiment: LTEA_HepaRG_CYP24A1: Life Technologies and Expression Analysis (LTEA) Assay for Cytochrome P450 (CYP24A1) using HepaRG (AID 2283478). The essentials:
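HepaRG, 48 h chemical exposure, 8-pt half-log CRC from 100 uM, 0.5% DMSO vehicle, duplicates. Endpoint: CYP24A1 mRNA by Fluidigm TaqMan qRT-PCR, normalized ACTB/GAPDH/POLR2A; gain/loss fit vs DMSO.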

Read-out in assay [14]: Cytochrome P450 (CYP1A2), CYP1A2 (gene 1544)
Briefly: LTEA_HepaRG_CYP1A2: Life Technologies and Expression Analysis (LTEA) Assay for Cytochrome P450 (CYP1A2) using HepaRG (AID 2283479). Put shortly:
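CYP1A2 transcript induction or loss, quantified by Fluidigm qRT-PCR against three housekeeping genes, was fitted bidirectionally against 0.5% DMSO controls. Human HepaRG cells received eight half-log concentrations from 100 uM over 48 h.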

Read-out in assay [15]: cysteine-aspartic acid protease (CASP8), CASP8 (gene 841)
Briefly: LTEA_HepaRG_CASP8: Life Technologies and Expression Analysis (LTEA) Assay for cysteine-aspartic acid protease (CASP8) using HepaRG (AID 2283480). The essentials: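 Differentiated HepaRG cells in serum-free induction medium, 48 h exposure, eight-point half-log series from 100 uM in 0.5% DMSO, duplicates. CASP8 mRNA by qRT-PCR, normalized to ACTB, GAPDH, POLR2A; bidirectional fit versus DMSO.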

Read-out in assay [16]: Cytochrome P450 (CYP2B6), CYP2B6 (gene 1555)
As to the kind of experiment: LTEA_HepaRG_CYP2B6: Life Technologies and Expression Analysis (LTEA) Assay for Cytochrome P450 (CYP2B6) using HepaRG (AID 2283481). The essentials: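 HepaRG cells plated 48 h, switched to serum-free induction medium, then dosed 48 h (8 points, half-log from 100 uM, 0.5% DMSO). RNA isolated; CYP2B6 expression measured by qRT-PCR; gain or loss fitted relative to DMSO.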

Read-out in assay [17]: Cytochrome P450 2C19 (Homo sapiens) (UniProt P33261)
Briefly: LTEA_HepaRG_CYP2C19: Life Technologies and Expression Analysis (LTEA) Assay for CYP2C19 using HepaRG (AID 2283482). Put shortly:
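Transcript levels of CYP2C19 were quantified by qRT-PCR after HepaRG cells were treated for 48 hours with test chemicals up to 100 uM (eight half-log concentrations, 0.5% DMSO vehicle). Gain or loss of signal was fitted relative to DMSO.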

Read-out in assay [18]: CYP2C8 (gene 1558)
Briefly: LTEA_HepaRG_CYP2C8: Life Technologies and Expression Analysis (LTEA) Assay for CYP2C8 using HepaRG (AID 2283483). Put shortly: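 Differentiated HepaRG cells in serum-free induction medium exposed 48 h in duplicate to 8 half-log concentrations from 100 uM in 0.5% DMSO. CYP2C8 mRNA by qRT-PCR normalized to ACTB, GAPDH, POLR2A; bidirectional fit versus DMSO.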

Read-out in assay [19]: CYP2E1 (gene 1571)
Briefly: LTEA_HepaRG_CYP2E1: Life Technologies and Expression Analysis (LTEA) Assay for CYP2E1 using HepaRG (AID 2283485). Put shortly: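 Differentiated HepaRG cells were treated in duplicate for 48 h with chemicals in 0.5% DMSO, from 100 uM downward in half-log dilutions. RNA was then analysed by qRT-PCR for CYP2E1 induction or loss.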

Read-out in assay [20]: CYP2C9 (gene 1559)
Briefly: LTEA_HepaRG_CYP2C9: Life Technologies and Expression Analysis (LTEA) Assay for CYP2C9 using HepaRG (AID 2283484). Put shortly:
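Differentiated human HepaRG cells in serum-free induction medium were exposed 48 h to chemicals in 8-point half-log series from 100 uM (0.5% DMSO), in duplicate. CYP2C9 mRNA was measured by qRT-PCR, normalized to ACTB/GAPDH/POLR2A, with bidirectional fitting versus DMSO.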

Where “and” joins values, the source holds several entries; their conditions need not be identical. Equal entries are not always repeated. Where a structure was tested more than once in an assay, its records may differ in their call. Calls of active or inactive are those of the source. The calls were made as follows: active = hit-call score of the fitted dose curve at least 0.9, where 1 is the maximum; inactive = score below 0.9.

Chain of Apoptosis regulator Bcl-2 (Homo sapiens) (P10415 whole entry, looked up): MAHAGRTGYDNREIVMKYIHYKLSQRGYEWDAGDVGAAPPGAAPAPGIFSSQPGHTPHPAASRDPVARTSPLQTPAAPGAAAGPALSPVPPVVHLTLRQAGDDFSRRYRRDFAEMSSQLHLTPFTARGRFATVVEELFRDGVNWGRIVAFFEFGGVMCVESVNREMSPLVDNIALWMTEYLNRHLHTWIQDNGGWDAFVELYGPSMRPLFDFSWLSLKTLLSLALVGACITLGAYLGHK
Chain of Caspase-3 (Homo sapiens) (P42574 whole entry, looked up): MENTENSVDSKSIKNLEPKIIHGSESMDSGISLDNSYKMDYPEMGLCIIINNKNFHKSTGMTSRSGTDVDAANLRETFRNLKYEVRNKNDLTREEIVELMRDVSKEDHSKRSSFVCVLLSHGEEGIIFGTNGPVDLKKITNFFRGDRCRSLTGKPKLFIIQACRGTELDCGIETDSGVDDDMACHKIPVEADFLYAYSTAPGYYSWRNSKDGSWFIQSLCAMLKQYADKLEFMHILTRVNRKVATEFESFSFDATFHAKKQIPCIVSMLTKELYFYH
Chain of Cytochrome P450 2C19 (Homo sapiens) (P33261 whole entry, looked up): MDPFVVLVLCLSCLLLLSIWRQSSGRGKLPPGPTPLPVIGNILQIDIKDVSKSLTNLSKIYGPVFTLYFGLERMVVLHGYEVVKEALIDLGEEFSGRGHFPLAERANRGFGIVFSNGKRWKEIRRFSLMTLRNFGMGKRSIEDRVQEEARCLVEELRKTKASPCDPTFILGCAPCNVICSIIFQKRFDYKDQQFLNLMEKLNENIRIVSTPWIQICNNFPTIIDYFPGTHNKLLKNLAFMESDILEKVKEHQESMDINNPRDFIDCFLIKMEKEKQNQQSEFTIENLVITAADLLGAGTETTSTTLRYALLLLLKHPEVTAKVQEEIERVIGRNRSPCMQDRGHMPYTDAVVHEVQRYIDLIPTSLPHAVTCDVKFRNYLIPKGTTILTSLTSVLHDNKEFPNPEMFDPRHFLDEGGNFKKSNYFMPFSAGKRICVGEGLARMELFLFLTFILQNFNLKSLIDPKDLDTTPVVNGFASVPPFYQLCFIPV

Usually AC50 stands for the midpoint of the concentration-response curve, whichever way the signal moves. With `CC/C(=C(\c1ccccc1)c1ccc(OCCN(C)C)cc1)c1ccccc1`, the molecule was classed as inactive in [1], in assay [2], in assay [4], in [5], in assay [6] and in assay [8]. Besides, the molecule was called inactive in assay [9], in assay [10], in assay [11], in assay [12], in assay [13] and in assay [14]. Also, the result in assay [16], in assay [17] and in [18] was inactive. Besides, the AC50 was 45.8 µM (active) in [2]; 21.5 µM (active) and 23.7 µM (active) in assay [3]; 71.2 µM (active) in assay [6]; 22.4 µM (active) and 27 µM (active) in [7]; 74.6 µM (active) in assay [8]; 92.5 µM (active) in [11]. For the same molecule, the AC50 in assay [12] was 66.4 µM (active); in assay [14], 11.9 µM (active); in assay [15], 72.5 µM (active) and 77.4 µM (active); in assay [19], 17 µM (active) and 23.7 µM (active).

Regarding `C#C[C@]1(O)CC[C@H]2[C@@H]3CCc4cc(O)ccc4[C@H]3CC[C@@]21C`, the call in [1], in [2], in assay [3], in assay [4], in assay [5] and in [6] was inactive. In addition, the result in assay [7], in assay [9], in assay [10], in assay [11], in assay [12] and in assay [13] was inactive. Also, the call in assay [14], in [15], in assay [20] and in [19] was inactive. Further, the results for the AC50 in [16], in assay [17] and in [18] were 4.05 µM (active), 50 µM (active) and 50 µM (active), respectively.

For the molecule `CCCCOCCOCCO`, the molecule was classed as inactive in assay [1], in assay [2], in assay [3], in assay [4], in assay [5] and in [6]. Moreover, the outcome in assay [7], in assay [8], in assay [9], in assay [10], in assay [11] and in [12] was inactive. Besides, the result in assay [13], in assay [14], in assay [15], in assay [16], in [17] and in [18] was inactive. Also, the molecule was called inactive in [20] and in [19].
